This is an account of results in the supplement of paper PMC8007513.

Structures can show the parent of a compound that is named as a salt. ± gives the standard error. Out of some 1,300 compounds screened, about 130 (10%) showed an effect of 50% or more. The sample as a whole holds a higher share of strong results than the screen did.

For this experiment, the system named is Trichoderma virens ATCC 9645. As to the kind of experiment: growth yield (OD600) with compound + IPBC relative to untreated control; higher = less growth inhibition. As to conditions: compound concentration: 100 uM, IPBC concentration: 200 ng/ml. In short, it runs like this: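 Plates were read for OD600 at 40 h and 72 h after Trichoderma virens ATCC 9645 spores (15,000 spores ml^−1 in potato dextrose broth) were grown at 30 °C with library compounds at 100 μM final, with or without a biocide at 200 ng ml^−1. Growth is stated relative to the control with neither agent, as the mean of duplicate screens.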

Take `CN(C)[C@@H]1C(O)=C(C(N)=O)C(=O)[C@@]2(O)C(O)=C3C(=O)c4c(O)ccc(Cl)c4[C@@H](O)[C@H]3C[C@@H]12` [Demeclocycline hydrochloride] + CCCCNC(=O)OCC#CI [3-iodo-2-propynyl butylcarbamate (IPBC)]: the growth yield amounted to 68.8 ± 2.4% (40 h) and 76.1 ± 1.1% (72 h).

Regarding `CC(C)CC(N(C)C)C1(c2ccc(Cl)cc2)CCC1` (centres undefined) [Sibutramine hydrochloride] + CCCCNC(=O)OCC#CI [3-iodo-2-propynyl butylcarbamate (IPBC)], the growth yield is, setting by setting: (40 h) 76.7 ± 0.79%; (72 h) 90.82 ± 0.42%.

With `CCC[C@H](N[C@@H](C)C(=O)N1[C@H](C(=O)O)C[C@@H]2CCCC[C@@H]21)C(=O)OCC` [Perindopril] + CCCCNC(=O)OCC#CI [3-iodo-2-propynyl butylcarbamate (IPBC)], the growth yield (40 h) came to 98.8 ± 5.1% and the growth yield (72 h) was 97.5 ± 3.1%.

Turning to `COC(=O)Nc1nc2cc(C(=O)c3ccccc3)ccc2[nH]1` [Mebendazole] + CCCCNC(=O)OCC#CI [3-iodo-2-propynyl butylcarbamate (IPBC)], the growth yield (40 h) was 68 ± 1.9% and the growth yield (72 h) turned out to be 89.36 ± 0.63%.

With `CCCSc1ccc2[nH]c(NC(=O)OC)nc2c1` [Albendazole] + CCCCNC(=O)OCC#CI [3-iodo-2-propynyl butylcarbamate (IPBC)], the growth yield runs as follows: (40 h) 87.7 ± 8.9%; (72 h) 99.7 ± 2.8%.

As for `CCCCc1ccc2[nH]c(NC(=O)OC)nc2c1` [Parbendazole] + CCCCNC(=O)OCC#CI [3-iodo-2-propynyl butylcarbamate (IPBC)], the growth yield is, setting by setting: (40 h) 27 ± 4.1%; (72 h) 80.2 ± 2.2%.

With `CCCOc1ccc2[nH]c(NC(=O)OC)nc2c1` [Oxibendazol] + CCCCNC(=O)OCC#CI [3-iodo-2-propynyl butylcarbamate (IPBC)], the growth yield (40 h) turned out to be 44.6 ± 2.1% and the growth yield (72 h) was 85 ± 4.8%.

On to `COC(=O)Nc1nc2cc([S+]([O-])c3ccccc3)ccc2[nH]1` (centres undefined) [Oxfendazol] + CCCCNC(=O)OCC#CI [3-iodo-2-propynyl butylcarbamate (IPBC)], for which the growth yield stood at 93.4 ± 6.3% (40 h) and 98.2 ± 4.2% (72 h).

For the compound `COC(=O)Nc1nc2cc(C(=O)c3ccc(F)cc3)ccc2[nH]1` [Flubendazol] + CCCCNC(=O)OCC#CI [3-iodo-2-propynyl butylcarbamate (IPBC)], the growth yield is, setting by setting: (40 h) 86.4 ± 5.4%; (72 h) 91.1 ± 4.9%.

With `N#Cc1cc(NC(=O)C(=O)O)c(Cl)c(NC(=O)C(=O)O)c1` [Lodoxamide] + CCCCNC(=O)OCC#CI [3-iodo-2-propynyl butylcarbamate (IPBC)], the growth yield was 114 ± 10% (40 h) and 109 ± 12% (72 h).

Turning to `C=C(NC(=O)C(=C)NC(=O)c1csc(C2=N[C@@H]3c4csc(n4)[C@H]4NC(=O)c5csc(n5)[C@H]([C@](C)(O)[C@@H](C)O)NC(=O)[C@H]5CSC(=N5)/C(=C/C)NC(=O)[C@H]([C@@H](C)O)NC(=O)c5csc(n5)[C@]3(CC2)NC(=O)[C@H](C)NC(=O)C(=C)NC(=O)[C@H](C)NC(=O)[C@H]([C@@H](C)CC)N[C@@H]2C=Cc3c([C@H](C)O)cc(nc3[C@H]2O)C(=O)O[C@@H]4C)n1)C(N)=O` [Thiostrepton] + CCCCNC(=O)OCC#CI [3-iodo-2-propynyl butylcarbamate (IPBC)], the growth yield came out at 101 ± 2.5% (40 h) and 100 ± 1.6% (72 h).

Consider `CNCCC=C1c2ccccc2CCc2ccccc21` [Nortriptyline hydrochloride] + CCCCNC(=O)OCC#CI [3-iodo-2-propynyl butylcarbamate (IPBC)], for which the growth yield runs as follows: (40 h) 70.5 ± 2.2%; (72 h) 94.28 ± 0.73%.

As to `COC(=O)C1=C(C#N)NC(C)=C(C(=O)OC(C)C)C1c1cccc([N+](=O)[O-])c1` (centres undefined) [Nilvadipine] + CCCCNC(=O)OCC#CI [3-iodo-2-propynyl butylcarbamate (IPBC)], the growth yield runs as follows: (40 h) 107.2 ± 0.16%; (72 h) 102 ± 2.5%.

Turning to `Cc1cc(O)c(C(=O)N[C@@H](C(=O)N[C@@H]2C(=O)N3C(C(=O)O)=C(CSc4nnnn4C)CS[C@H]23)c2ccc(O)cc2)cn1` [Cefpiramide] + CCCCNC(=O)OCC#CI [3-iodo-2-propynyl butylcarbamate (IPBC)], the growth yield reads like this: (40 h) 89.4 ± 2.7%; (72 h) 90.9 ± 1.4%.

As to `CN(C)C/C=C(/c1ccc(Br)cc1)c1cccnc1` [Zimelidine dihydrochloride monohydrate] + CCCCNC(=O)OCC#CI [3-iodo-2-propynyl butylcarbamate (IPBC)], the growth yield by setting is: (40 h) 77.8 ± 0.95%; (72 h) 93.5 ± 2.1%.

In the case of `C=C[C@H]1CN2CC[C@H]1C[C@@H]2[C@@H](O)c1ccnc2ccc(OC)cc12` [Quinidine hydrochloride monohydrate] + CCCCNC(=O)OCC#CI [3-iodo-2-propynyl butylcarbamate (IPBC)], the growth yield by setting is: (40 h) 77.7 ± 7.5%; (72 h) 89.8 ± 6.3%.

For `O=C(c1ccc(F)cc1)C1CCN(CCn2c(=O)[nH]c3ccccc3c2=O)CC1` [Ketanserin tartrate hydrate] + CCCCNC(=O)OCC#CI [3-iodo-2-propynyl butylcarbamate (IPBC)], the growth yield runs as follows: (40 h) 98.5 ± 8.3%; (72 h) 101 ± 3.2%.

For `CCNC(=O)CCC/C=C\C[C@@H]1[C@@H](/C=C/[C@@H](O)CCc2ccccc2)[C@H](O)C[C@@H]1O` [Bimatoprost] + CCCCNC(=O)OCC#CI [3-iodo-2-propynyl butylcarbamate (IPBC)], the growth yield by setting is: (40 h) 94.5 ± 5.6%; (72 h) 95.4 ± 4.2%.

For the compound `Cc1nc2n(c(=O)c1CCN1CCC(c3noc4cc(F)ccc34)CC1)CCCC2O` (centres undefined) [Paliperidone] + CCCCNC(=O)OCC#CI [3-iodo-2-propynyl butylcarbamate (IPBC)], the growth yield (40 h) was 82.28 ± 0.32% and the growth yield (72 h) is 90.09 ± 0.32%.

As to `Nc1c(Br)cc(Br)cc1CN[C@H]1CC[C@H](O)CC1` [Ambroxol hydrochloride] + CCCCNC(=O)OCC#CI [3-iodo-2-propynyl butylcarbamate (IPBC)], the growth yield by setting is: (40 h) 73.2 ± 2.1%; (72 h) 88.9 ± 2.5%.

Regarding `CCOC(=O)OC(C)OC(=O)[C@@H]1N2C(=O)[C@@H](NC(=O)[C@H](N)c3ccccc3)[C@H]2SC1(C)C` (some centres undefined) [Bacampicillin hydrochloride] + CCCCNC(=O)OCC#CI [3-iodo-2-propynyl butylcarbamate (IPBC)], the growth yield is, setting by setting: (40 h) 89.1 ± 7.5%; (72 h) 92.3 ± 3.8%.

Consider `CCN(CC)CC#CCOC(=O)C(O)(c1ccccc1)C1CCCCC1` (centres undefined) [Oxybutynin chloride] + CCCCNC(=O)OCC#CI [3-iodo-2-propynyl butylcarbamate (IPBC)], for which the growth yield (40 h) was found to be 74.18 ± 0.16% and the growth yield (72 h) was found to be 88.52 ± 0.63%.

As to `CCn1cc(C(=O)O)c(=O)c2cnc(N3CCNCC3)nc21` [Pipemidic acid] + CCCCNC(=O)OCC#CI [3-iodo-2-propynyl butylcarbamate (IPBC)], the growth yield is, setting by setting: (40 h) 85.1 ± 3.2%; (72 h) 90.1 ± 3%.

With `CCn1cc(C(=O)O)c(=O)c2ccc(C)nc21` [Nalidixic acid sodium salt] + CCCCNC(=O)OCC#CI [3-iodo-2-propynyl butylcarbamate (IPBC)], the growth yield turned out to be 49.2 ± 1.6% (40 h) and 100 ± 2.1% (72 h).

For `CCn1cc(C(=O)O)c(=O)c2cnc(N3CCCC3)nc21` [Piromidic acid] + CCCCNC(=O)OCC#CI [3-iodo-2-propynyl butylcarbamate (IPBC)], the growth yield (40 h) is 99.9 ± 14% and the growth yield (72 h) was found to be 99.5 ± 5.3%.

As for `COc1ccc(C(CN(C)C)C2(O)CCCCC2)cc1` (centres undefined) [Venlafaxine] + CCCCNC(=O)OCC#CI [3-iodo-2-propynyl butylcarbamate (IPBC)], the growth yield was 85.6 ± 4.3% (40 h) and 89 ± 3% (72 h).

`CC(C(=O)O)c1ccc2c(c1)[nH]c1ccc(Cl)cc12` (centres undefined) [Carprofen] + CCCCNC(=O)OCC#CI [3-iodo-2-propynyl butylcarbamate (IPBC)]: the growth yield is, setting by setting: (40 h) 33.2 ± 0.16%; (72 h) 68.3 ± 1.1%.

Turning to `CC(C(=O)O)c1ccc(C(=O)c2cccs2)cc1` (centres undefined) [Suprofen] + CCCCNC(=O)OCC#CI [3-iodo-2-propynyl butylcarbamate (IPBC)], the growth yield worked out at 86.6 ± 14% (40 h) and 89.1 ± 8.6% (72 h).

On to `CC(C)Cc1ccc([C@H](C)C(=O)O)cc1` [S-(+)-ibuprofen] + CCCCNC(=O)OCC#CI [3-iodo-2-propynyl butylcarbamate (IPBC)], for which the growth yield (40 h) was determined as 70.68 ± 0.16% and the growth yield (72 h) is 96.7 ± 1.7%.

In the case of `CC(C)(C)NC[C@H](O)COc1cccc2c1CCCC2=O` [(-) -Levobunolol hydrochloride] + CCCCNC(=O)OCC#CI [3-iodo-2-propynyl butylcarbamate (IPBC)], the growth yield runs as follows: (40 h) 97.8 ± 16%; (72 h) 99.2 ± 11%.

`c1ccc(C2CN3CCSC3=N2)cc1` (centres undefined) [Tetramisole hydrochloride] + CCCCNC(=O)OCC#CI [3-iodo-2-propynyl butylcarbamate (IPBC)]: the growth yield (40 h) was 87.8 ± 9.1% and the growth yield (72 h) was determined as 93.1 ± 4.8%.

Turning to `COc1ccc(CCN2CCC(Nc3nc4ccccc4n3Cc3ccc(F)cc3)CC2)cc1` [Astemizole] + CCCCNC(=O)OCC#CI [3-iodo-2-propynyl butylcarbamate (IPBC)], the growth yield (40 h) was 5.08% and the growth yield (72 h) was 4.3 ± 0.32%.

In the case of `CN(c1nccc(=O)[nH]1)C1CCN(c2nc3ccccc3n2Cc2ccc(F)cc2)CC1` [Mizolastine] + CCCCNC(=O)OCC#CI [3-iodo-2-propynyl butylcarbamate (IPBC)], the growth yield reads like this: (40 h) 70.2 ± 3.2%; (72 h) 88.1 ± 4.8%.

As for `Clc1ccc(Cn2c(CN3CCCC3)nc3ccccc32)cc1` [Clemizole hydrochloride] + CCCCNC(=O)OCC#CI [3-iodo-2-propynyl butylcarbamate (IPBC)], the growth yield (40 h) turned out to be 73.5 ± 1.4% and the growth yield (72 h) came out at 98.5 ± 1.4%.

Consider `CC(C)NCC(O)COc1ccc(CCOCC2CC2)cc1` (centres undefined) [Betaxolol hydrochloride] + CCCCNC(=O)OCC#CI [3-iodo-2-propynyl butylcarbamate (IPBC)], for which the growth yield is 90.2 ± 11% (40 h) and 99.4 ± 4.2% (72 h).

Regarding `NC[C@H]1O[C@H](O[C@H]2[C@H](O[C@@H]3O[C@H](CO)[C@@H](O)[C@H]3O)[C@@H](O)[C@H](N)C[C@@H]2N)[C@H](N)[C@@H](O)[C@@H]1O` [Ribostamycin sulfate salt] + CCCCNC(=O)OCC#CI [3-iodo-2-propynyl butylcarbamate (IPBC)], the growth yield (40 h) was determined as 91.5 ± 6.3% and the growth yield (72 h) came to 96.1 ± 3.4%.

With `Cc1cccn2c(=O)c(-c3nnn[nH]3)cnc12` [Pemirolast potassium] + CCCCNC(=O)OCC#CI [3-iodo-2-propynyl butylcarbamate (IPBC)], the growth yield turned out to be 72.7 ± 1.9% (40 h) and 84.4 ± 2% (72 h).
